# Assay results published in article PMC5540273 (PLoS ONE, 2017).
# How the values were obtained:
# Settings in all cases: concentration: 1 μM, replicates: in singlicate; n = 1
# AKT3 = test system: AKT3
# ALK = test system: ALK
# AMPK-alpha1 = test system: T1, AMPK-alpha1
# T1 construct: gene PRKAA1
# AMPK-alpha2 = test system: T2, AMPK-alpha2
# T2 construct: gene PRKAA2
# ANKK1 = test system: ANKK1
# ARK5 = test system: T3, ARK5
# T3 construct: gene NUAK1
# ASK1 = test system: T4, ASK1
# T4 construct: gene MAP3K5
# ASK2 = test system: T5, ASK2
# T5 construct: gene MAP3K6
# AURKA = test system: AURKA
# AURKB = test system: AURKB
# 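Further: KINOMEscan kinase panel screen.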
SMILES,%Inh (AKT3),%Inh (ALK),%Inh (AMPK-alpha1),%Inh (AMPK-alpha2),%Inh (ANKK1),%Inh (ARK5),%Inh (ASK1),%Inh (ASK2),%Inh (AURKA),%Inh (AURKB)
Nc1nc(-c2ccccn2)c(-c2ccnc3ccccc23)s1 [GW548057],0%,17%,14%,1%,20%,24%,2%,0%,17%,0%
CC(C)(C)c1ccc(-n2cnc3c(N)ncnc32)cc1 [SKF-97263],0%,7%,14%,21%,24%,10%,1%,1%,7%,16%
Cc1ccc(NC(=O)c2cccc(C#N)c2)cc1-c1ccc(C(=O)Nc2ccncc2)cc1 [GSK1398463],0%,31%,0%,15%,0%,33%,3%,8%,7%,12%
COc1ccc(NC(=O)Nc2ccc(C)c(-c3ccc(C(=O)Nc4ccncc4)cc3)c2)cc1 [GSK1398475],0%,18%,0%,0%,10%,0%,4%,0%,4%,0%
Cl.Cl.c1ccc(-c2cc3ccncc3cc2OC2CCNCC2)cc1 [GSK1122999],0%,23%,16%,22%,0%,13%,0%,4%,17%,10%
CCc1nc(-c2cccc(N(C)S(=O)(=O)c3ccccc3)c2)c(-c2ccnc(Nc3ccc(N4CCN(C(C)=O)CC4)nc3)n2)s1 [GSK1645895],0%,18%,0%,0%,26%,16%,12%,0%,19%,10%
Nc1nc(-c2ccc3c(N)n[nH]c3c2)cc(N2CCCCC2)n1 [GSK2228768],0%,14%,0%,0%,3%,0%,0%,9%,0%,14%
O=C(NCCCN1CCCC1=O)c1cnc(NCc2cc(Cl)ccc2Cl)nc1NC1CCNCC1,0%,21%,18%,17%,0%,0%,0%,0%,0%,0%
Cl.c1ccc(Cn2ccc3cc(Nc4ncnc5ccccc45)ccc32)cc1 [GW275568],0%,0%,11%,0%,43%,29%,1%,0%,17%,30%
CSc1nn2c(=O)cc(N3CCOCC3)nc2n1Cc1cccc(Cl)c1Cl [GSK2347225],1%,30%,11%,20%,19%,7%,14%,0%,21%,0%
FC(F)(F)c1cc(Nc2nccc(-c3c(-c4ccc(Cl)cc4)nn4ncccc34)n2)ccc1Cl [GW829351],0%,8%,0%,0%,0%,0%,0%,0%,5%,0%
Cl.Cn1ccc(-c2cccc(Nc3ccnc4cc(-c5nccs5)ccc34)c2)n1 [GW525701],0%,28%,0%,14%,8%,0%,9%,0%,0%,28%
COc1ccc(Nc2nccc(N3CCC(NC(=O)Nc4ccc5c(c4)OCO5)C3)n2)cc1 (stereo not drawn) [GSK1379745],0%,20%,24%,24%,2%,9%,9%,5%,6%,13%
Cc1ccc(O)cc1Nc1cc(C(F)(F)F)nc2ccc(-c3ccncc3)cc12 [GW630823],0%,0%,0%,0%,0%,0%,30%,0%,0%,0%
Cn1cc(-c2ccc3c(c2)CCN3C(=O)Cc2cccc(C(F)(F)F)c2)c2c(N)ncnc21 [GSK2606414],53%,1%,0%,13%,16%,13%,0%,10%,30%,32%
Nc1nc(-c2cccnc2)c(-c2ccnc3ccccc23)s1 [GW684083],0%,22%,23%,20%,5%,0%,0%,10%,0%,7%
CN1CCC(n2cnc(-c3ccc(F)cc3)c2-c2ccnc(NC3CCNCC3)n2)CC1 [SB-229482],32%,22%,0%,12%,0%,0%,0%,0%,34%,40%

SMILES,%Inh (AKT3),%Inh (ALK),%Inh (AMPK-alpha1),%Inh (AMPK-alpha2),%Inh (ANKK1),%Inh (ARK5),%Inh (ASK1),%Inh (ASK2),%Inh (AURKA),%Inh (AURKB)
Nc1nc(-c2ccc3c(N)n[nH]c3c2)cc(N2CCC[C@@H](C(=O)Nc3ccccc3)C2)n1.O=C(O)C(F)(F)F.O=C(O)C(F)(F)F [GSK2288359],0%,5%,9%,26%,12%,0%,1%,0%,–,0%
Cl.c1ccc(Cn2ncc3cc(Nc4ncnc5ccccc45)ccc32)cc1 [GW273749],0%,16%,0%,0%,0%,0%,0%,1%,10%,8%
Fc1cccc(COc2ccc(Nc3ncnc4nn5ccccc5c34)cc2Cl)c1 [GW689066],0%,26%,0%,0%,0%,11%,8%,0%,0%,0%
CC(C)(C)OC(=O)NC1CCCN(c2cc(-c3ccc4c(N)n[nH]c4c3)nc(N)n2)C1 (stereo not drawn) [GSK2286096],0%,36%,0%,0%,7%,19%,0%,0%,52%,66%
COc1ccc(-c2oc3ncnc(N)c3c2-c2ccc(OC)cc2)cc1 [SB-589132],0%,32%,0%,10%,0%,13%,11%,7%,0%,30%
Clc1ccc(-c2cc(-c3c[nH]nc3-c3ccccn3)ccn2)cc1 [GW681251],0%,19%,2%,0%,0%,4%,0%,0%,4%,8%
OCCOCCn1ccc2ncnc(Nc3ccc(Oc4cccc(Cl)c4)c(Cl)c3)c21,0%,0%,0%,0%,0%,0%,0%,0%,0%,0%
CC(C)N1CCC(n2cnc(-c3ccc(F)cc3)c2-c2ccnc(N)n2)CC1 [SB-223132],0%,12%,0%,11%,0%,0%,1%,0%,0%,0%
CCc1nc(-c2cccc(C)c2)c(-c2ccnc(NC(=O)c3ccccc3)c2)s1,0%,27%,16%,1%,0%,0%,9%,0%,17%,6%
FC(F)(F)c1ccc(-c2cc(-c3c[nH]nc3-c3ccccn3)ccn2)cc1 [GW599550],0%,24%,4%,16%,20%,0%,5%,0%,18%,17%
Nc1nccc2scc(-c3ccc4c(c3)CCN4C(=O)Cc3cc(F)ccc3F)c12 [GSK2587663],0%,8%,0%,11%,1%,0%,6%,13%,0%,8%
C[C@@H]1CCN(C(=O)CO)C[C@@H]1N(C)c1ncnc2[nH]ccc12,7%,15%,5%,0%,0%,0%,0%,0%,0%,0%
CS(=O)(=O)CCNCc1ccc(-c2ccc3ncnc(Nc4ccc(OCc5ccccc5)c(Cl)c4)c3c2)o1.Cl [GW574783],27%,18%,9%,24%,0%,18%,0%,0%,0%,4%
Cl.Fc1ccccc1COc1ccc(Nc2ncnc3ccc(-c4nnc(C(F)(F)F)o4)cc23)cc1Cl [GW424170],0%,0%,0%,0%,0%,0%,0%,0%,13%,0%
O=C(Nc1ccccc1F)NC1CCN(c2ccnc(Nc3ccc(F)cc3)n2)C1 (stereo not drawn) [GSK1379722],0%,26%,2%,21%,0%,12%,8%,16%,0%,38%
C[C@H]1CC[C@@H](C(=O)Nc2ccccc2)CN1c1cc(-c2ccc3c(N)n[nH]c3c2)nc(N)n1 [GSK2283293],0%,30%,0%,13%,11%,1%,0%,5%,0%,6%
O=C(CCO)NCCn1ccc2ncnc(Nc3ccc(Oc4cccc(C(F)(F)F)c4)c(Cl)c3)c21,0%,0%,0%,0%,0%,0%,0%,0%,0%,0%
